Hits are enriched below; roughly 32% of the tested compounds scored in any of these assays.
CYP2C19 inhib: blockers of cytochrome P450 2C19 activity – biochemical, luminescence, ADME assay, primary screen. inhibition, % at 5 µM. actives 21% (n = 96,000). CYP2C19 Supersomes, luciferin-H EGE luminescence, 30 min. P33261;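 active means CYP2C19 inhibition above a set limit at 5 µM in the primary screen, cut at about 50% in these data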;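 further: plate controls were negative control wells for no effect and 2.5 mM tranylcypromine positive control for full effect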
Target sequence (P33261 whole entry, looked up): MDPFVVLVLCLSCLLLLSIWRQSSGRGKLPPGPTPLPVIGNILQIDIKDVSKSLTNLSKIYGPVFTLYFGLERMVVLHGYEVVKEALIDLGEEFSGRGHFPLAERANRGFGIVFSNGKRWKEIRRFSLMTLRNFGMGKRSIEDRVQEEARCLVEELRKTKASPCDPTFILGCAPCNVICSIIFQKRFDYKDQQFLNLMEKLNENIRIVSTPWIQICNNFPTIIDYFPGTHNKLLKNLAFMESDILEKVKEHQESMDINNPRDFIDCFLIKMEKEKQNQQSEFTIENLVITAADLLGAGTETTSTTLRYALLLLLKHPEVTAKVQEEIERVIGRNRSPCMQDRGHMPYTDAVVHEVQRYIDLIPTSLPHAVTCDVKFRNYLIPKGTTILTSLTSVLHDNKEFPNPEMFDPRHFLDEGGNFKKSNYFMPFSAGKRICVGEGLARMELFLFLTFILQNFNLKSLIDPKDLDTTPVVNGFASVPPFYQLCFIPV
PostGolgi ctrl: growth inhibition of yeast control strain, primary screen, counter-screen for post-Golgi transport modulator project; efflux-deficient yeast background strain, growth absorbance A615, 16 h; inhibition, % at 10 µM; actives 5% (n = 98,000); AID 738, 2007
PostGolgi yeast: phenotypic screen on post-Golgi transport, primary screen; actives 0.9% (n = 98,000); AID 739, 2007; post-Golgi transport phenotypic cell assay; inhibition, % at 10 µM;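 further: yeast cells grown in 1536-well plates; yeast grown about 18 h at 30C before absorbance read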
CYP2C9 act: human CYP2C9 activators, primary screen, biochemical, luminescence; Cytochrome P450 2C9 (Homo sapiens), P11712; recombinant CYP2C9, luciferin-H conversion; hits give high values; factor 1 = untreated enzyme, 0 = blocked; activation factor at 5 µM; actives 1.4% (n = 96,000); AID 1024, 2008;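 active means activation factor of 2 or more for CYP2C9 at a 5 µM dose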;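 further: 0 = sulfaphenazole-blocked wells and 1 = vehicle-only wells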
CYP2C9 inhib: blockers of cytochrome P450 2C9 activity – biochemical, luminescence, ADME assay, primary screen. P11712. CYP2C9 Supersomes, luciferin-H conversion. inhibition, % at 5 µM. actives 20% (n = 96,000). AID 777, 2007;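 active means blocking of liver enzyme CYP2C9 beyond about 50% at 5 µM, limit read from the data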
CYP2C19 activ: human CYP2C19 activators, primary screen, biochemical, luminescence | AID 1025, 2008 | activation factor at 5 µM | Cytochrome P450 2C19 (Homo sapiens), P33261 | 96,000 tested, under 10 active | recombinant CYP2C19, luciferin-H EGE luminescence; hits give high values; 0 = fully inhibited enzyme, 1 = untreated enzyme;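 active means activation factor of at least 2 at 5 µM in the primary screen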;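 further: 0 = wells with 2.5 mM tranylcypromine and 1 = vehicle-only wells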
* marks the source's active call; other numbers are inactive results; / = not tested or not shown. Unless noted, no stated cut-off is given here; in the data, active means inhibition above about 30%; inactive means the rest.

SMILES	CYP2C19 inhib	PostGolgi ctrl	PostGolgi yeast	CYP2C9 act	CYP2C9 inhib	CYP2C19 activ
CN=C(Nc1ccccc1)SC1CC(=O)N(c2ccc(C(=O)OC)cc2)C1=O (stereo not given)	38	37*	5	0.3	68*	0.6
O=C(Nc1ccc(S(=O)(=O)N2CCOCC2)cc1)c1cccs1	15	3	-3	0.9	9	0.9
Cc1ccc(-n2nnc3c(SCC(=O)NCc4ccco4)ncnc32)cc1	/	4	5	/	/	/
Cc1ccccc1Nc1c([N+](=O)[O-])ccc2c1=NC1(CCCCC1)N=2	16	13	-8	0.9	12	0.8
CC(C)(C)C(=O)/C=C(N)/C=C/c1ccccc1	28	33*	-2	0.8	16	0.7
CN1C(=O)CSc2ccc(NC(=O)NCCC3=CCCCC3)cc21	25	-9	2	0.7	28	0.8
Cc1ccc(/C=N/n2c(COc3ccccc3)n[nH]c2=S)s1	15	9	1	0.2	77*	0.9
O=C(NCCCN1CCOCC1)c1cc(-c2ccc(O)cc2)on1	-8	1	-6	2.2*	-121	1.1
Cc1ccc(C)n1-c1nc(=S)[nH][nH]1	76*	10	2	0.1	88*	0.2
CC(C)(C)c1[nH]nc2c1C(C1C=CCCC1)C(C#N)=C(N)O2 (stereo not given)	36	12	-5	0.5	48	0.6
O=C1CN(C(=O)c2ccc(Br)o2)C(c2ccc(F)cc2)c2cc(Cl)ccc2N1 (stereo not given)	36	31*	0	0.3	73*	0.6
Cc1ccc(N(CC(=O)NCc2cccnc2)S(C)(=O)=O)cc1C	84*	-3	-8	0.7	26	0.2
CC(=O)c1c(NC(=O)C(C)C)nc(C)nc1-c1ccccc1	39	2	5	0.4	55*	0.6
COc1ccc(S(=O)(=O)N2Cc3ccccc3CC2C(=O)Nc2ccc(O)cc2)cc1OC (stereo not given)	80*	-1	1	0.1	91*	0.2
O=C(CCN1C(=O)c2ccccc2C1=O)N1CCN(Cc2ccc(Cl)cc2Cl)CC1	17	23	0	0.6	43	0.8
CC(C)C(C(=O)Nc1ccc(N2CCOCC2)cc1)N1C(=O)c2ccccc2C1=O (stereo not given)	23	10	8	0.8	16	0.8
c1ccc2c(c1)nc1n2CCS1	62*	8	-5	1.2	-19	0.4
CCCCNC(=O)/C=C/c1ccc(OC)c(Br)c1	41	0	-5	1.6	-56	0.6
CC(=O)c1ccc(NC(=O)CCn2c(=O)oc3ccccc32)cc1	31	7	2	0.8	23	0.7
C=CCOc1ccccc1/C=N/O	6	15	5	1	-4	0.9
CCCc1[nH]nc2c1C(CCC)C(C#N)=C(N)O2 (stereo not given)	62*	5	3	0.9	6	0.4
CCC(=O)N1CCc2cc(S(=O)(=O)NCCN3CCC(C)CC3)ccc21	14	3	2	1	0	0.9
CC(=O)Nc1c(O)nc(SCC(=O)Nc2c(C)cccc2C)[nH]c1=O	-8	16	2	1	0	1.1
O=C(Cc1ccccc1)N1CCCC1c1ccccc1 (stereo not given)	79*	2	11	0.8	22	0.2
Cc1ccc(OCC(O)CNS(=O)(=O)c2ccccc2C(=O)N2CCCCC2)cc1 (stereo not given)	17	7	7	0.5	47	0.8
SMILES	CYP2C19 inhib	PostGolgi ctrl	PostGolgi yeast	CYP2C9 act	CYP2C9 inhib	CYP2C19 activ
COCc1cc(C)nc2sc(C(=O)N3CCN(c4ccccc4)CC3)c(N)c12	80*	14	0	0.2	78*	0.2
CCOc1c(S(=O)(=O)N2CCCC2)ccc(Cl)c1Cl	93*	8	13	1.5	-49	0.1
COc1ccc(NC(=O)C2CCN(c3cc(C)nc(-c4ccccc4)n3)CC2)cc1	17	15	-5	0.9	10	0.8
CCOc1ccc2nc(NC(=O)C3CCCN(S(=O)(=O)c4cccs4)C3)sc2c1 (stereo not given)	50*	48*	75*	0.4	60*	0.5
CCOC(=O)C1(C)/C(=N/Nc2ccccc2Cl)C(=O)C(=O)N1c1ccccc1 (stereo not given)	4	21	-14	0.9	6	1
CC(C)SC1=NC(C)(C)C=C(/C=C/c2ccc(Cl)cc2Cl)N1	69*	27	3	0.4	62*	0.3
Cc1ccc(OCC(=O)NCc2ccco2)cc1C	80*	0	0	0.7	30	0.2
O=[N+]([O-])c1cc(Cl)cc(C2=NCCN2)c1	10	11	1	1	4	0.9
Cc1cc(C)c2[nH]c(=O)c(CN(Cc3nnnn3C3CCCC3)C3CCCCC3)cc2c1	6	1	6	0.8	23	0.9
Cc1cc(Cl)ccc1OCCCC(=O)NCC1CCCO1 (stereo not given)	27	2	8	2.3*	-131	0.7
COc1ccc(OC)c(CNn2c(-c3cccc(C)c3)nc3ccccc3c2=O)c1	89*	28	-1	0.2	80*	0.1
CC1=C(C(=O)OC(C)C)C(c2ccccc2Cl)CC(=O)N1 (stereo not given)	87*	16	5	0.9	7	0.1
COc1ccc(C(=O)Nc2c(N)nc(SCC(=O)N3CCCCCC3)[nH]c2=O)cc1OC	/	10	-9	/	/	/
O=C(CSc1nnc(Cc2ccccc2)n1-c1cccc(Cl)c1)N1CCOCC1	16	-8	5	0.8	20	0.8
Cc1ccc(-c2nnc(CSc3nnc(COc4ccccc4)n3-c3ccccc3)o2)cc1	92*	16	-1	0	98*	0.1
COc1cccc(-n2ccnc2SCC(=O)Nc2cc(OC)ccc2OC)c1	89*	10	11	1.2	-20	0.1
CC(=O)Nc1ccc(NS(=O)(=O)c2ccc(Cl)c(C(=O)O)c2)cc1	4	28	-4	1.1	-6	1
CC(=O)NC(N1CCCCC1)C(F)(F)C(F)(F)C(F)(F)C(F)F (stereo not given)	99*	0	4	0.3	65*	0
O=C(CCCn1c(SCC(=O)c2ccc(O)c(O)c2)nc2ccccc2c1=O)NCC1CCCO1 (stereo not given)	55*	0	-2	0	96*	0.5
CCCC(CCC)n1[nH]c(=O)c2c(C)cc(C)nc21	-2	23	2	1.1	-5	1
CCOc1ccc(OCc2cccc(C(=O)O)c2)cc1	100*	1	0	0	99*	0

Screens deposited in PubChem by several laboratories.
